Assay outcomes (PubChem BioAssay)
This is a sample that favours compounds with a hit; in the whole collection about 11% have one here.
G9a block – blocks human histone lysine methyltransferase G9a; Q96KQ7; G9a H3K9 monomethylation, AlphaScreen, 2 h; Potency, µM (top dose mostly 102 µM), without a hit: at the top dose activity, negative = inhibition, hits mostly inhibitors; 8.8% of 350,000 active; AID 504332; note: % is set by controls: 0 for no effect and ±100 for the full control effect; nearly all actives have a fitted effect of over 75% in size
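Signal arises when biotinylated H3K9 peptide, once monomethylated, bridges streptavidin donor and antibody-captured acceptor beads. Enzyme at 20 nM was preincubated 15 min with test compounds; peptide 500 nM and SAM 20 uM then reacted for 2 h.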
BAZ2B inh – inhibitors of human BAZ2B bromodomain. Q9UIF8. AlphaScreen BAZ2B-H3K14Ac peptide displacement. Potency, µM (titrated, usually from 114 µM), without a hit: at the highest dose activity change, negative = inhibition, most hits filed as inhibitors. 4.4% of 360,000 active. AID 504333; note: % is set by controls: 0 for no effect and ±100 for the full control effect; nearly all actives have a fitted effect of over 60% in size
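Protein-peptide AlphaScreen: BAZ2B 50 nM, b-H3K14Ac 50 nM, 1x PBS pH 7.4 + 0.01% Tween-20. Preincubation 30 min RT; cpd 30 min RT (top 110 uM); beads 20 min RT, light-protected.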
JMJD2A Tudor – JMJD2A Tudor domain (human) inhibition; AID 504339; Potency, µM (top dose mostly 114 µM), inactives show top-dose activity change, negative = inhibition, actives largely listed as inhibitors; 4.4% of 390,000 active; AlphaScreen JMJD2A-Tudor / H3K4me3 peptide binding; O75164; note: % is set by controls: 0 for no effect and ±100 for the full control effect; nearly all actives have a fitted effect of over 50% in size
HP1b binding inh – HP1-beta chromodomain-methylated histone interaction inhibition; P83916; AlphaScreen HP1-beta / biotin-H3K9me3 peptide binding; Potency, µM (highest dose often 114 µM), without a hit: at the highest dose activity change, negative = inhibition, hits mostly inhibitors; 0.56% of 390,000 active; note: nearly all actives have a fitted effect of over 70% in size
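Compound inhibition of the preformed complex between 50 nM HP1-beta and 50 nM biotinylated H3K9me3 peptide was read by AlphaScreen. Buffer was PBS pH 7.4 with 0.01% Tween-20. Incubations ran 30 min at room temperature, with 10 ug/mL donor/acceptor beads.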
L3MBTL1 block – L3MBTL1 (human) inhibition; Q9Y468; AlphaScreen L3MBTL1–H3K9me1 peptide binding; Potency, µM (series often up to 57.1 µM), for inactives: at the highest dose activity, negative = inhibition, usual class: inhibitors; 0.66% of 230,000 active; note: % is set by controls: 0 for no effect and ±100 for the full control effect; nearly all actives have a fitted effect of over 60% in size
Target sequence (Q9Y468 whole entry, looked up): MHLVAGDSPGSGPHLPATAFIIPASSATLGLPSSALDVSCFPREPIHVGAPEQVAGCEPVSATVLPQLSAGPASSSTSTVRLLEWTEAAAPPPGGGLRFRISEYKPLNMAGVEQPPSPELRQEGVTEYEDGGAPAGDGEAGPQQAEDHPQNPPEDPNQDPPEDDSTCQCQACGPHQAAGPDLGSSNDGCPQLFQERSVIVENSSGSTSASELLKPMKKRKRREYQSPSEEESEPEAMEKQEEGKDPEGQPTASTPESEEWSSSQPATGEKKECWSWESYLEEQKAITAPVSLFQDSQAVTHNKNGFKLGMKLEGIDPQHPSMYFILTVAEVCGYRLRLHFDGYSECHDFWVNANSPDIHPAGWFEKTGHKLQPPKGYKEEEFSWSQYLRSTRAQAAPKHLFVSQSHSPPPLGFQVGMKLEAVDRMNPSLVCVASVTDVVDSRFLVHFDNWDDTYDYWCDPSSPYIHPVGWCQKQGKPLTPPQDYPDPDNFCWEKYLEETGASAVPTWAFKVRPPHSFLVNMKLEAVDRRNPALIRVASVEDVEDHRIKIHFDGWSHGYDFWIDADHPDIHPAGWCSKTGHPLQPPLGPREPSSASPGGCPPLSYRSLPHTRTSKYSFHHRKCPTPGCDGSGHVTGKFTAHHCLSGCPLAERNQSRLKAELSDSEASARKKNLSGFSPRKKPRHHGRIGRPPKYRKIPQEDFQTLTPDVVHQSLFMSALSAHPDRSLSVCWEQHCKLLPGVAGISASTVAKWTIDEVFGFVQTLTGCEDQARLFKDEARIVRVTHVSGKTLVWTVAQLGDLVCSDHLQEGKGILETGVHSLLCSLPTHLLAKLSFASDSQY
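Read-out is AlphaScreen signal from streptavidin donor and nickel chelate acceptor beads (10 ug/mL final each) bridging L3MBTL1 (50 nM) and biotinylated K9-monomethylated H3(1-15) peptide (75 nM), after 30 min compound exposure at room temperature.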
Numbers without * were called inactive; ? = inconclusive; nt = no result given; [ ] = another dose, or the depositor's remark. Calls come from the whole dose curve; as a rule, active = well fitted inhibition curve with a large enough effect; inconclusive = small, poorly fitted or top-dose-only effect; inactive = no such curve, though single readings can be large or run the other way. Potency is the fitted concentration of half-maximal effect.

SMILES | G9a block | BAZ2B inh | JMJD2A Tudor | HP1b binding inh | L3MBTL1 block
COc1ccc(C(c2nnnn2CCc2ccccc2)N2CCN(C3CCCC3)CC2)cc1OC (centres undefined) | 50µM* | ? | -4% | 50% | 4%
CCc1ccc(OCCNc2cc(N3CCNC(C)C3)ccc2[N+](=O)[O-])cc1 (centres undefined) | 4%[2.33 µM] | 35µM* | 40µM* | ? | -20%
COC(=O)c1ccc(Cn2c(SCc3ccccc3)nc3ccncc32)cc1 | 4%[59 µM] | -1% | -2% | 51% | nt
COc1ccc(CNC(=O)Cc2nn(C)c(=O)c3ccccc23)cc1 | 8% | 6% | -4% | 28% | 0%
O=C(CSc1nc2ccccc2[nH]1)NCc1ccco1 | -20%[59 µM] | nt | -31% | -2% | -8%
COc1cc(C2NC(=O)N(C)C3=C2C(=O)N(c2ccccc2)C3)ccc1O (centres undefined) | 2%[59 µM] | -16% | -9% | 34% | nt
COc1ccccc1N1CCN(c2ccc(NC(=O)c3ccc(C)cc3)cc2C(=O)O)CC1 | -5%[59 µM] | -15% | -19% | 18% | nt
COc1ccc(OC)c(CCNC(=O)CCCn2c(=O)c3cccn3c3ccccc32)c1 | -2%[59 µM] | -8% | -7% | 18% | nt
Cc1ccc(C(=O)N/N=C\c2ccccn2)cn1 | 25% | ? | 79µM* | 12% | 2%
CCc1nnc(NS(=O)(=O)c2ccc(NC(=S)NC(=O)/C=C/c3ccc(C(C)C)cc3)cc2)s1 | 18%[0.501 µM] | 50µM* | 56µM* | ? | 0%
COc1ccccc1OCC(=O)Nn1c(=S)[nH]c2ncccc2c1=O | 1% | 1% | -12% | 34% | 10%
O=C1Nc2ccccc2C1Cc1ccccn1 (centres undefined) | ? | ? | 89µM* | 1% | 0%
CCC1CN(C(=O)N2CCC(C(=O)NCCc3ccccc3C)CC2)c2ccccc2O1 (centres undefined) | ? | 79µM* | -24% | 11% | nt
CCOc1ccccc1NC(=O)N1c2ccccc2Sc2ccccc21 | 13%[59 µM] | 4% | 2% | 30% | nt
CCC(C)(C)c1ccc2c(c1)C(=O)c1ccccc1C2=O | ? | 32µM* | 32µM* | ? | -23%
COc1cc2c(cc1OC)/C(=C/C(=O)c1ccccc1F)NCC2 | 56µM* | ? | ? | ? | nt
N#CC(C#N)=C1C=CC=CN1/C(=C\c1ccco1)C(=O)c1ccc(Br)cc1 | 11µM* | ? | ? | -9% | -19%
COC(=O)c1ccccc1NC(=O)C1CCCN(C(=O)c2cnn(-c3ccc(F)cc3)c2-n2cccc2)C1 (centres undefined) | ? | ? | ? | -15% | nt
C=C1C[C@@]23C[C@]1(O)CC[C@@H]2[C@]12C=C[C@@H](O)[C@](C)(C(=O)O1)[C@H]2[C@H]3C(=O)O | 8%[21.5 µM] | nt | nt | nt | nt
Cc1cccc(Cn2c(O)c(N=NC(=S)Nc3ccccc3F)c3ccccc32)c1 | 8.9µM* | 8.9µM* | 10µM* | -12% | nt
Cc1cc(=O)[nH]c(N/N=C/c2c(C)nn(-c3ccccc3)c2C)n1 | 25µM* | -23% | -11% | 16% | 0%
COc1ccc(C(=Cc2ccccc2[N+](=O)[O-])C(=O)O)cc1 | nt | nt | -5% | 18% | nt
O=C(C1CCCN(Cc2ccccc2F)C1)N1CCCCC1 (centres undefined) | 10µM* | 20µM* | 4µM* | 45µM* | nt
COc1ccc(NC(=O)c2noc3c2CCCC3)cc1Cl | -13%[59 µM] | 11%[57.1 µM] | -2% | 32% | nt
Cc1cc(SCC(=O)Nc2nsc(-c3ccc(C(C)(C)C)cc3)n2)nc2ccccc12 | -31%[59 µM] | -11% | -21% | 22% | nt
SMILES | G9a block | BAZ2B inh | JMJD2A Tudor | HP1b binding inh | L3MBTL1 block
CC(=O)[C@]1(O)Cc2c(O)c3c(c(O)c2[C@@H](O[C@H]2C[C@H](N)[C@H](O)[C@H](C)O2)C1)C(=O)c1c(O)cccc1C3=O | 14µM* | nt | nt | nt | nt
O=C(CCn1c2c(c3ccccc31)CCCC2)NNC(=O)c1ccccc1[N+](=O)[O-] | -7% | 4% | -20% | 8% | -6%
CCCCCSc1nc2c(cnn2-c2ccccc2)c(=O)[nH]1 | 1%[59 µM] | -6% | -1% | 46% | 7%
COc1cccc(CNCc2ccco2)c1O | nt | 35% | 18µM* | ? | 25%
COc1ccccc1OCCn1c(-c2ccc(Br)cc2)nc2ccccc2c1=O | -2%[59 µM] | -30% | 2% | 59% | nt
Cc1cc2c(s1)c1cnn(Cc3cc(F)cc(F)c3)c(=O)c1n2C | nt | nt | -9% | nt | nt
Cc1ccc2c(=O)cc(C(=O)NCc3ccccc3)oc2c1 | -15%[59 µM] | -25% | -17% | 4% | nt
Cc1cc(C(=O)NC(=S)Nc2ccccc2N2CCOCC2)ccc1[N+](=O)[O-] | 35µM* | ? | ? | ? | -24%
COc1ccc(Cn2c(CCC(=O)NCc3cccc(Cl)c3)nc3cccnc32)cc1 | -13%[59 µM] | -35% | -1% | 19% | nt
COc1ccccc1CNc1nc(-c2ccco2)nn1C(=O)c1ccccc1[N+](=O)[O-] | 11µM* | ? | ? | -1% | nt
N#Cc1cccc(NC(=O)C2CCN(c3cnccn3)CC2)c1 | -5%[59 µM] | 5% | -15% | 35% | nt
CCc1ccc2[nH]c(=O)c(C(c3nnnn3CCOC)N3CCN(c4ccccc4)CC3)cc2c1 (centres undefined) | 28µM* | -39% | ? | -3% | -13%
O=c1cc(CN2CCOCC2)c2ccc(O)c(O)c2o1 | 7.9µM* | -9% | ? | 42% | nt
COc1cccc(-n2ccn(CC(=O)c3ccc(F)cc3)c(=O)c2=O)c1 | -2%[59 µM] | 0% | -9% | 14% | nt
CCc1ccc(NC(=O)C2CCCN(c3nn4cc(-c5ccc(OC)cc5)nc4s3)C2)cc1 (centres undefined) | ? | 0% | -11% | -5% | nt
CCCCCC[n+]1c(-c2ccc(Cl)cc2Cl)csc1Nc1ccccc1 | ? | ? | ? | -12% | -4%
O=C(c1ccc(S(=O)(=O)N2CCCCCC2)cc1)N1CCN(c2ccccc2)CC1 | 6% | -10% | 79µM* | -11% | nt
Cc1ccc(-c2noc(-c3ccc(NC4CCCC4)c([N+](=O)[O-])c3)n2)cc1 | 1%[59 µM] | ? | -27% | 50% | nt
